Drawing on PubChem BioAssay (EPA / NIEHS), this text covers outcome and AC50 for 40 molecules.

Molecules are shown by their SMILES. Records with an inconclusive call do not appear. Active and inactive are the calls of the source. Rule for the calls: active = hit-call score of the fitted dose curve at least 0.9, where 1 is the maximum; inconclusive = response in the unintended direction; inactive = score below 0.9.

In general, AC50 refers to the concentration giving half of the maximal activity seen.

Cellular tumor antigen p53 (Homo sapiens), sequence (P04637 whole entry, looked up): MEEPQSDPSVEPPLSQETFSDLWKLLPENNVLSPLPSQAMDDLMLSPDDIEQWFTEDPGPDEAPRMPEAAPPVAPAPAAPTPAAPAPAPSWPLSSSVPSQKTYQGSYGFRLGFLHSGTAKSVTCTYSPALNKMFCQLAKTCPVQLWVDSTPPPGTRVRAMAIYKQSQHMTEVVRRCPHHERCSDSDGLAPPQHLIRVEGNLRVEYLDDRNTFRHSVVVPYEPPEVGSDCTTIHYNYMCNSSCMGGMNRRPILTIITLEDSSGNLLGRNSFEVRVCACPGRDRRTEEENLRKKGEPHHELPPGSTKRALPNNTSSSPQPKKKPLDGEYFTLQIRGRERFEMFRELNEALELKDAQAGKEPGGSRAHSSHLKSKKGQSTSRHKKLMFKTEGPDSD

The experiment concerns the target Cellular tumor antigen p53 (Homo sapiens) (UniProt P04637). Put plainly: TOX21_p53_BLA_p2_ratio: Tox21 HCT-116 p53 Agonism Beta-lactamase Assay, Ratio, Phase 2 (AID 2283592). The method, boiled down: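 Read-out is the blue/green (460/530 nm, 405 nm excitation) ratio after 2 h CCF4-AM loading, fitted as gain versus DMSO. Compounds, pinned at 217-fold dilution from DMSO stocks, stayed 16 h on HCT-116 beta-lactamase reporter cells seeded 5 h earlier.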
For the molecule `Cc1c(C(C)C)c(=O)n(-c2ccccc2)n1C`, the outcome was inactive.
In the case of `COc1ccccc1N1CCN(CCCCNC(=O)c2ccc(-c3ccc(C(C)=O)cc3)cc2)CC1`, the outcome was inactive.
Still for that read-out and setting: next, `C[C@]12CC[C@@H]3c4ccc(OS(=O)(=O)O)cc4CC[C@H]3[C@@H]1CCC2=O`: “inactive”.
Turning to `CN(C)c1ccc(/C=C/c2ccc([N+](=O)[O-])cc2)cc1`, the outcome was inactive.
Still for that read-out and setting: next, `CC(=O)O[C@H]1C[C@@]2(C)[C@@H](C[C@@H](O)[C@H]3[C@@]4(C)CC[C@@H](O)[C@@H](C)[C@@H]4CC[C@@]32C)/C1=C(\CCC=C(C)C)C(=O)O`: “inactive”; `CC(CNC(=O)c1cccnc1)NC(=O)c1cccnc1` (stereo not given): “inactive”.
Same read-out and setting: next, `O=C1c2ccccc2S(=O)(=O)N1CCCCN1CCN(c2ncccn2)CC1`: “inactive”; `OCC=CCO`: “inactive”; `CN(C)CCCNCCC#N`: “inactive”.
Still for that read-out and setting: next, `c1ccc2cc(C3=NCCN3)ccc2c1`: “inactive”; `CC(=O)OCC(=O)[C@@]1(O)[C@H](OC(C)=O)C[C@H]2[C@@H]3CCC4=CC(=O)C=C[C@]4(C)[C@@]3(F)[C@@H](O)C[C@@]21C`: “inactive”; `COc1cc(-c2ccc(=O)[nH]n2)ccc1OC(F)F`: “inactive”.
As for `CCOc1ccc(O)cc1`, the result was inactive.
On the same count and under the same terms, next, `Cc1nc2n(c(=O)c1CCN1CCC(c3noc4cc(F)ccc34)CC1)CCCC2`: “inactive”; `CCC(=O)O[C@]1(C(=O)CCl)[C@@H](C)C[C@H]2[C@@H]3CCC4=CC(=O)C=C[C@]4(C)[C@@]3(F)[C@@H](O)C[C@@]21C`: “inactive”; `CC(C)(C)C1(CCc2ccc(Cl)cc2)CO1` (stereo not given): “inactive”.
Same read-out and setting: next, `CCOC(=O)[C@H](CCc1ccccc1)N[C@H]1CS[C@H](c2cccs2)CN(CC(=O)O)C1=O`: “inactive”; `C1C[C@@H]2[C@H]3CC[C@H](C3)[C@@H]2C1`: “inactive”.
The same measure, in the same setting: next, `CN=C(N)NC(=O)Nc1c(C)cccc1C`: “inactive”; `CC(C)SCc1ccco1`: “inactive”.
Turning to `CN(C)CCOC(c1ccc(Cl)cc1)c1ccccn1` (stereo not given), the result was inactive.
The same measure, in the same setting: next, `COC(=O)CC#N`: “inactive”.
The same measure, in the same setting: as for `C/C(=N\O)c1ccc(OCC(=O)N2CCCCC2)cc1`, the entry is “inactive”.
On the same count and under the same terms, as for `O=Cc1ccc(Cl)c(Cl)c1`, the entry is “inactive”; as for `CO/N=C(\C(=O)N[C@@H]1C(=O)N2C(C(=O)[O-])=C(C[n+]3ccc(N)n3CCO)CS[C@H]12)c1csc(N)n1`, “inactive”; as for `CN=C(NC#N)NCCSCc1csc(N=C(N)N)n1`, “inactive”.
Turning to `O=C(O)[C@@H]1C[C@H](CP(=O)(O)O)CCN1`, the outcome was inactive.
Consider `Oc1ccc(C2(c3ccc(O)cc3)CC3CC2C2CCCC32)cc1` (stereo not given), for which the concentration at half-maximal activity (AC50) was 82.8 µM (active).
Take `O=C1c2ccccc2C(=O)C1c1ccc(Br)cc1`: the result was inactive.
On the same count and under the same terms, next, `CC1(C)CC(OC(=O)CCCCCCCCC(=O)OC2CC(C)(C)NC(C)(C)C2)CC(C)(C)N1`: “inactive”; `CO/N=C(\C(=O)N[C@@H]1C(=O)N2C(C(=O)O)=C(CSC(=O)c3ccco3)CS[C@H]12)c1csc(N)n1`: “inactive”.
Regarding `c1ccc2cc3c4ccccc4c4ccccc4c3cc2c1`, the outcome was inactive.
Same read-out and setting: next, `CCC(=O)OC/C=C/c1ccccc1`: “inactive”; `CCC(N)(CO)CO`: “inactive”.
On the same count and under the same terms, as for `C=CCCC=C`, the entry is “inactive”.
Still for that read-out and setting: as for `COc1ccc(C2C(=O)c3ccccc3C2=O)cc1`, the entry is “inactive”; as for `CC(=O)Nc1ccc(N)cc1`, “inactive”; as for `O=C(O)CCC(=O)c1ccc(-c2ccccc2)cc1`, “inactive”.
As to `Oc1cc(O)c2c(c1)O[C@H](c1ccc(O)c(O)c1)[C@H](O)C2`, the outcome was inactive.
Consider `C[N+](C)(C)CCOC(=O)CCC(=O)OCC[N+](C)(C)C`, for which the result was inactive.
